# Source: PubChem BioAssay (NCATS)
# Results filed as inconclusive are left out. Calls of active or inactive are those of the source. Unless noted, calls follow the shape of the full dose curve. Positions of bridges follow the written chain, without caps; N, C: chain ends. Non-standard residues stand in square brackets, D forms with d. Residues, ends and D or L forms follow the SMILES beside them. ξ: configuration not given here. *: point of attachment. Octanoyl(6-Me) = CCC(C)CCCCC(=O)*; ξThr(3R) = C[C@@H](O)C(N)C(=O)O; dDab = NCC[C@@H](N)C(=O)O; Dab = NCC[C@H](N)C(=O)O; Nva = CCC[C@H](N)C(=O)O; Cbz = O=C(OCc1ccccc1)*
# What was measured:
# [1] = qHTS drug screen for cell cycle checkpoint inhibitors in PARPi-resistant BRCA-mutant ovarian cancer cell lines. (AID 1963452); conditions: PEO1/OlaR viability, CellTiter-Glo luminescence, 96 h; for Z-AUC: stronger effect = lower value; also: potency is read from the fitted curve at half-maximal effect
# Summary of the method: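 PEO1, PEO4 and PEO1/OlaR ovarian cancer cells, 600 per well, exposed 96 h at 37C to a dilution series. Viability read by CellTiter-Glo luminescence, normalized to DMSO and empty wells; activity summarized as Z-AUC.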
# [2] = qHTS for identification of novel therapeutic agents for treatment of microphthalmiaassociated transcription factor (MiT) renal cell carcinoma (RCC) (AID 1963991); conditions: CellTiter-Glo, 48 h; for z-score: stronger effect = lower value; for Potency: active = Z-AUC below -0.8 in all three lines; also: potency is read from the fitted curve at half-maximal effect
# Summary of the method: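 Three TFE3-fusion RCC lines (UOK109, UOK124, UOK145), 500 cells/well in complete medium, were treated with MIPE 4.0 compounds for 48 hours at 37 C. Viability was by CellTiter-Glo luminescence, normalized to DMSO (100%) and empty wells (0%); curves fitted over 11 concentrations.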
# [3] = qHTS profiling for inhibitors of Plasmodium falciparum proliferation (AID 504749; active = well fitted inhibition curve with a large enough effect;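 also: 0% = DMSO vehicle and full inhibition = artemisinin control; nearly all actives have a fitted effect of over 60% in size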); conditions: P. falciparum in erythrocytes, SYBR Green DNA, 72 h, at 12.8 µM (top of the series)
# Summary of the method: (§1)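 P. falciparum-infected erythrocytes (0.3% parasitemia, 2.5% hematocrit) incubated with compound 72 h at 37 C, 5% CO2. Parasite DNA detected by SYBR Green after lysis, overnight at room temperature; normalised to 0.29 uM artemisinin and DMSO.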
# 3D7 = assay: as above; conditions: P. falciparum in erythrocytes, SYBR Green DNA, 72 h; series mostly up to 28.7 µM
# Summary of the method: as §1
# 7G8 = assay: as above; conditions: P. falciparum in erythrocytes, SYBR Green DNA, 72 h; series mostly up to 28.7 µM
# Summary of the method: as §1
# AA1029 = assay: as above; conditions: P. falciparum in erythrocytes, SYBR Green DNA, 72 h; series mostly up to 28.7 µM
# Summary of the method: as §1
# AS120 = assay: as above; conditions: P. falciparum in erythrocytes, SYBR Green DNA, 72 h; series mostly up to 28.7 µM
# Summary of the method: as §1
# [4] = measured here: PEO1 parental Z-AUC
# [5] = TFE3-RCC UOK109 viability, measured here: UOK109 Z-AUC
# [6] = TFE3-RCC viability, measured here: UOK124 Z-AUC
# [7] = TFE3-RCC viability, measured here: UOK145 Z-AUC
smiles,measurement,setting,value
COC(=O)[C@H](CCCN=C(N)N)NS(=O)(=O)c1ccc(C)cc1,Z-AUC,[1],1.53 (inactive)
same,Z-AUC,[1]; [4],1.46
same,Z-AUC,[1]; measured here: PEO4 Z-AUC,1
same,z-score,[2]; [5],0.843
same,z-score,[2]; [6],0.187
same,z-score,[2]; [7],0.701
O=C(c1ccc(F)cc1)N1CCC[C@H](c2nc(-c3ccc(F)cc3)no2)C1,Z-AUC,[1],1.14 (inactive)
same,Z-AUC,[1]; [4],0.372
same,Z-AUC,[1]; measured here: PEO4 Z-AUC,0.34
same,z-score,[2]; [5],1.39
same,z-score,[2]; [6],0.757
same,z-score,[2]; [7],0.391
Cc1cc(O)c2c(c1)C(=O)c1cccc(O)c1C2=O,Z-AUC,[1],-0.855 (inactive)
same,Z-AUC,[1]; [4],0.00192
same,Z-AUC,[1]; measured here: PEO4 Z-AUC,-0.281
same,z-score,[2]; [5],-0.138
same,z-score,[2]; [6],0.712
same,z-score,[2]; [7],0.0822
CCCc1nc(C(C)(C)O)c(C(=O)O)n1Cc1ccc(-c2ccccc2-c2nn[nH]n2)cc1,Z-AUC,[1],0.227 (inactive)
same,Z-AUC,[1]; [4],0.788
same,Z-AUC,[1]; measured here: PEO4 Z-AUC,1.03
same,z-score,[2]; [5],1.09
same,z-score,[2]; [6],0.526
same,z-score,[2]; [7],0.646
CC(C)C[C@H](NC(=O)[C@@H](NC(=O)c1cccc(-c2ccccc2)n1)[C@@H](C)O)B(O)O,Potency,[1],60.1 nM (active)
same,Z-AUC,[1]; [4],-2.93
same,Z-AUC,[1]; measured here: PEO4 Z-AUC,-3.51
same,Potency,[2]; TFE3-RCC UOK109 viability,469 nM (active)
same,z-score,[2]; [5],-1.47
same,z-score,[2]; [6],-3.68
same,z-score,[2]; [7],-3.39
Cc1ccccc1C(=O)Nc1ccc(C(=O)N2CCCC(O)c3cc(Cl)ccc32)c(C)c1 (stereo not drawn),Z-AUC,[1],-0.543 (inactive)
same,Z-AUC,[1]; [4],-0.255
same,Z-AUC,[1]; measured here: PEO4 Z-AUC,0.00137
same,z-score,[2]; [5],-0.031
same,z-score,[2]; [6],0.501
same,z-score,[2]; [7],0.525
CC(Cc1ccc(O)c(O)c1)(NN)C(=O)O (stereo not drawn),Z-AUC,[1],1.29 (inactive)
same,Z-AUC,[1]; [4],0.784
same,Z-AUC,[1]; measured here: PEO4 Z-AUC,0.906
same,z-score,[2]; [5],0.533
same,z-score,[2]; [6],0.304
same,z-score,[2]; [7],0.315
O=C1NC(O)CCN1[C@@H]1O[C@H](CO)[C@H](O)[C@H]1O (stereo partly drawn),Z-AUC,[1],-0.827 (inactive)
same,Z-AUC,[1]; [4],-1.1
same,Z-AUC,[1]; measured here: PEO4 Z-AUC,-1.36
same,z-score,[2]; [5],0.896
same,z-score,[2]; [6],0.732
same,z-score,[2]; [7],0.58
O=C(CN1C(=O)C2(CCCC2)NC[C@H]1c1cc(F)cc(F)c1)Nc1ccc2c(c1)C[C@@]1(C2)C(=O)Nc2ncccc21,Z-AUC,[1],0.0664 (inactive)
same,Z-AUC,[1]; [4],-0.0432
same,Z-AUC,[1]; measured here: PEO4 Z-AUC,0.449
same,z-score,[2]; [5],1.1
same,z-score,[2]; [6],0.765
same,z-score,[2]; [7],1.18
C[C@@H]1CC[C@@]2(OC1)OC1CC3C4CC=C5CC(O)CCC5(C)C4CCC3(C)C1[C@@H]2C (stereo partly drawn),Z-AUC,[1],0.426 (inactive)
same,Z-AUC,[1]; [4],0.314
same,Z-AUC,[1]; measured here: PEO4 Z-AUC,0.526
same,z-score,[2]; [5],0.586
same,z-score,[2]; [6],0.304
same,z-score,[2]; [7],0.634
CCC(C)CCCCC(=O)N[C@@H](CCN)C(=O)NC(C(=O)N[C@H](CCN)C(=O)N[C@@H]1CCNC(=O)C([C@@H](C)O)NC(=O)[C@@H](CCN)NC(=O)[C@@H](CCN)NC(=O)[C@@H](CC(C)C)NC(=O)[C@H](Cc2ccccc2)NC(=O)[C@H](CCN)NC1=O)[C@@H](C)O (stereo partly drawn) ({Octanoyl(6-Me)}-[Dab][ξThr(3R)][dDab][dDab][Dab]F[dL][dDab][dDab][ξThr(3R)]; lactam 4-C),Z-AUC,[1],1.19 (inactive)
same,Z-AUC,[1]; [4],0.672
same,Z-AUC,[1]; measured here: PEO4 Z-AUC,0.762
same,z-score,[2]; [5],0.782
same,z-score,[2]; [6],0.881
same,z-score,[2]; [7],0.703
CCC[C@@H](C=O)NC(=O)[C@H](CC(C)C)NC(=O)[C@H](CC(C)C)NC(=O)OCc1ccccc1 (Cbz-Leu-Leu-[Nva]-aldehyde),Z-AUC,[1],-1.63 (inactive)
same,Z-AUC,[1]; [4],-1.42
same,Z-AUC,[1]; measured here: PEO4 Z-AUC,-1.86
same,Potency,[2]; TFE3-RCC UOK109 viability,4180 nM (active)
same,z-score,[2]; [5],-1.03
same,z-score,[2]; [6],-2.77
same,z-score,[2]; [7],-1.34
N#CNC(=NCCCCCCOc1ccc(Cl)cc1)Nc1ccncc1,Potency,[1],34.7 nM (active)
same,Z-AUC,[1]; [4],-3.38
same,Z-AUC,[1]; measured here: PEO4 Z-AUC,-3.13
same,Potency,[2]; TFE3-RCC UOK109 viability,7430 nM (active)
same,z-score,[2]; [5],-0.809
same,z-score,[2]; [6],-2.82
same,z-score,[2]; [7],-3.43
CN1[C@H]2CC(OC(=O)[C@@H](CO)c3ccccc3)C[C@H]1[C@H]1O[C@H]12 (stereo partly drawn),z-score,[2]; [5],0.573
same,z-score,[2]; [6],0.895
same,z-score,[2]; [7],0.977
NC(=O)c1ncn([C@@H]2O[C@H](CO)[C@@H](O)[C@@H]2O)c1N,z-score,[2]; [5],0.684
same,z-score,[2]; [6],0.695
same,z-score,[2]; [7],0.605
O=C(O)C(=O)Nc1cccc(C2=NN=N[N]2)c1,z-score,[2]; [5],0.225
same,z-score,[2]; [6],0.525
same,z-score,[2]; [7],0.0651
COc1ccc([C@@H]2CNC(=O)C2)cc1OC1CCCC1,Z-AUC,[1],-0.0996 (inactive)
same,Z-AUC,[1]; [4],-0.168
same,Z-AUC,[1]; measured here: PEO4 Z-AUC,0.0398
same,"activity, negative = inhibition",[3]; parasite line A,9.55% (inactive)
same,"activity, negative = inhibition",[3]; parasite line B,-3.14% (inactive)
same,Potency,3D7,inactive
same,Potency,7G8,inactive
same,Potency,AA1029,inactive
same,Potency,AS120,inactive
C[C@]12C=CC(=O)N[C@@H]1CC[C@H]1[C@H]3CC[C@@H](C(=O)Nc4cc(C(F)(F)F)ccc4C(F)(F)F)[C@@]3(C)CC[C@@H]12,z-score,[2]; [5],0.94
same,z-score,[2]; [6],0.86
same,z-score,[2]; [7],0.116
CC(C)OC(=O)[C@H](C)N[P@](=O)(OC[C@H]1O[C@@H](n2ccc(=O)[nH]c2=O)[C@](C)(F)[C@H]1O)Oc1ccccc1,z-score,[2]; [5],0.488
same,z-score,[2]; [6],1.3
same,z-score,[2]; [7],0.519
N#CC(=C(O)c1ccc(Cl)cc1Cl)c1nc2cc(Cl)ccc2c(=O)[nH]1,z-score,[2]; [5],0.465
same,z-score,[2]; [6],1.29
same,z-score,[2]; [7],0.266
O=C(NNC(=O)c1ccc(CNS(=O)(=O)c2ccc(F)c(Cl)c2)cc1)c1ccccc1,z-score,[2]; [5],0.375
same,z-score,[2]; [6],0.329
same,z-score,[2]; [7],0.518
Nc1nc2c(c(=O)[nH]1)N(C=O)[C@H](CNc1ccc(C(=O)N[C@@H](CCC(=O)O)C(=O)O)cc1)CN2,Z-AUC,[1],1.12 (inactive)
same,Z-AUC,[1]; [4],1.3
same,Z-AUC,[1]; measured here: PEO4 Z-AUC,1.01
same,"activity, negative = inhibition",[3]; parasite line A,9.3% (inactive)
same,"activity, negative = inhibition",[3]; parasite line B,7.79% (inactive)
same,Potency,3D7,inactive
same,Potency,7G8,inactive
same,Potency,AA1029,inactive
same,Potency,AS120,inactive
Cc1ccc(O)c(C(CCN(C(C)C)C(C)C)c2ccccc2)c1 (stereo not drawn),z-score,[2]; [5],0.603
same,z-score,[2]; [6],0.794
same,z-score,[2]; [7],0.77
COC[C@H](NC(=O)c1cnc(C)s1)C(=O)N[C@@H](COC)C(=O)N[C@@H](Cc1ccccc1)C(=O)[C@@]1(C)CO1,Potency,[1],138 nM (active)
same,Z-AUC,[1]; [4],-2.62
same,Z-AUC,[1]; measured here: PEO4 Z-AUC,-3.23
same,Potency,[2]; TFE3-RCC UOK109 viability,3720 nM (active)
same,z-score,[2]; [5],-1.27
same,z-score,[2]; [6],-0.856
same,z-score,[2]; [7],-2.57
COc1cc(C)c(C=CC(C)=CC=CC(C)=CC(=O)O)c(C)c1C,z-score,[2]; [5],0.993
same,z-score,[2]; [6],0.342
same,z-score,[2]; [7],1.02
